Molecular target: pT7_6His-AlfaTag-HOXD13 (human, UniProt P35453 263-343)
Assay: PADIT-seq
Settings: dsDNA, one strand shown

Sequence of pT7_6His-AlfaTag-HOXD13 (P35453 263-343): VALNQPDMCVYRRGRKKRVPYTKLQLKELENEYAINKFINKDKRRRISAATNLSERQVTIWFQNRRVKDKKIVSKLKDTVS

| Sequence | binding signal |
| --- | --- |
| CTCGAGGATATCAAGATCTGGCCTCGGCCGATGGGCGGGAACCTCTAGCTAGCCGACTCACTATAGGGATAATCGCCCTGAGCAAAGACC | -1.02 ± 0.115 log2FC |
| CTCGAGGATATCAAGATCTGGCCTCGGCACGCTAAAAGGAACCTCTAGCTAGCCGACTCACTATAGGGATAATCGCCCTGAGCAAAGACC | -0.127 ± 0.102 log2FC |
| CTCGAGGATATCAAGATCTGGCCTCGGCTTTTTAGTTGGAACCTCTAGCTAGCCGACTCACTATAGGGATAATCGCCCTGAGCAAAGACC | 0.658 ± 0.103 log2FC |
| CTCGAGGATATCAAGATCTGGCCTCGGCTTTTTAGAAGGAACCTCTAGCTAGCCGACTCACTATAGGGATAATCGCCCTGAGCAAAGACC | 0.559 ± 0.108 log2FC |
| CTCGAGGATATCAAGATCTGGCCTCGGCATTTTAATAGGAACCTCTAGCTAGCCGACTCACTATAGGGATAATCGCCCTGAGCAAAGACC | 2.83 ± 0.073 log2FC |
| CTCGAGGATATCAAGATCTGGCCTCGGCTTTTTACCTGGAACCTCTAGCTAGCCGACTCACTATAGGGATAATCGCCCTGAGCAAAGACC | -0.185 ± 0.138 log2FC |
| CTCGAGGATATCAAGATCTGGCCTCGGCGCGGGCGCGGGAACCTCTAGCTAGCCGACTCACTATAGGGATAATCGCCCTGAGCAAAGACC | -1.05 ± 0.132 log2FC |
| CTCGAGGATATCAAGATCTGGCCTCGGCCGCCTAAAAGGAACCTCTAGCTAGCCGACTCACTATAGGGATAATCGCCCTGAGCAAAGACC | -0.524 ± 0.115 log2FC |
| CTCGAGGATATCAAGATCTGGCCTCGGCCTTTTAAAAGGAACCTCTAGCTAGCCGACTCACTATAGGGATAATCGCCCTGAGCAAAGACC | 2.5 ± 0.0673 log2FC |
| CTCGAGGATATCAAGATCTGGCCTCGGCCCTGTAAAAGGAACCTCTAGCTAGCCGACTCACTATAGGGATAATCGCCCTGAGCAAAGACC | 2.46 ± 0.085 log2FC |
| CTCGAGGATATCAAGATCTGGCCTCGGCGGGATAAAAGGAACCTCTAGCTAGCCGACTCACTATAGGGATAATCGCCCTGAGCAAAGACC | 0.241 ± 0.0798 log2FC |
| CTCGAGGATATCAAGATCTGGCCTCGGCCCTTTAAAAGGAACCTCTAGCTAGCCGACTCACTATAGGGATAATCGCCCTGAGCAAAGACC | 2.14 ± 0.0827 log2FC |
| CTCGAGGATATCAAGATCTGGCCTCGGCATTTTAATCGGAACCTCTAGCTAGCCGACTCACTATAGGGATAATCGCCCTGAGCAAAGACC | 1.1 ± 0.0894 log2FC |
| CTCGAGGATATCAAGATCTGGCCTCGGCCTATGGGCGGGAACCTCTAGCTAGCCGACTCACTATAGGGATAATCGCCCTGAGCAAAGACC | -0.949 ± 0.119 log2FC |
| CTCGAGGATATCAAGATCTGGCCTCGGCTCTATAAAAGGAACCTCTAGCTAGCCGACTCACTATAGGGATAATCGCCCTGAGCAAAGACC | 2.9 ± 0.0831 log2FC |
| CTCGAGGATATCAAGATCTGGCCTCGGCATATTAAAAGGAACCTCTAGCTAGCCGACTCACTATAGGGATAATCGCCCTGAGCAAAGACC | 2.69 ± 0.07 log2FC |
| CTCGAGGATATCAAGATCTGGCCTCGGCTACATAAAAGGAACCTCTAGCTAGCCGACTCACTATAGGGATAATCGCCCTGAGCAAAGACC | 2.05 ± 0.0966 log2FC |
| CTCGAGGATATCAAGATCTGGCCTCGGCCTTTTAGGAGGAACCTCTAGCTAGCCGACTCACTATAGGGATAATCGCCCTGAGCAAAGACC | 1.3 ± 0.0799 log2FC |
| CTCGAGGATATCAAGATCTGGCCTCGGCAAATTAAAAGGAACCTCTAGCTAGCCGACTCACTATAGGGATAATCGCCCTGAGCAAAGACC | 2.15 ± 0.08 log2FC |

| Sequence | binding signal |
| --- | --- |
| CTCGAGGATATCAAGATCTGGCCTCGGCGTTTTAACGGGAACCTCTAGCTAGCCGACTCACTATAGGGATAATCGCCCTGAGCAAAGACC | 1.81 ± 0.0879 log2FC |
| CTCGAGGATATCAAGATCTGGCCTCGGCTTGTGGGCGGGAACCTCTAGCTAGCCGACTCACTATAGGGATAATCGCCCTGAGCAAAGACC | -0.943 ± 0.108 log2FC |
| CTCGAGGATATCAAGATCTGGCCTCGGCGCGACAGCGGGAACCTCTAGCTAGCCGACTCACTATAGGGATAATCGCCCTGAGCAAAGACC | -1.04 ± 0.131 log2FC |
| CTCGAGGATATCAAGATCTGGCCTCGGCGTTTTAACAGGAACCTCTAGCTAGCCGACTCACTATAGGGATAATCGCCCTGAGCAAAGACC | 1.92 ± 0.0739 log2FC |
| CTCGAGGATATCAAGATCTGGCCTCGGCGACCCACGCGGAACCTCTAGCTAGCCGACTCACTATAGGGATAATCGCCCTGAGCAAAGACC | -1.05 ± 0.109 log2FC |
| CTCGAGGATATCAAGATCTGGCCTCGGCGTTTTATTGGGAACCTCTAGCTAGCCGACTCACTATAGGGATAATCGCCCTGAGCAAAGACC | 3.37 ± 0.0853 log2FC |
| CTCGAGGATATCAAGATCTGGCCTCGGCTTTTTACCAGGAACCTCTAGCTAGCCGACTCACTATAGGGATAATCGCCCTGAGCAAAGACC | 0.621 ± 0.101 log2FC |
| CTCGAGGATATCAAGATCTGGCCTCGGCCTTTTAGTGGGAACCTCTAGCTAGCCGACTCACTATAGGGATAATCGCCCTGAGCAAAGACC | 1.46 ± 0.0766 log2FC |
| CTCGAGGATATCAAGATCTGGCCTCGGCATTTTACGGGGAACCTCTAGCTAGCCGACTCACTATAGGGATAATCGCCCTGAGCAAAGACC | 3.18 ± 0.0854 log2FC |
| CTCGAGGATATCAAGATCTGGCCTCGGCGCGTGGCATGGAACCTCTAGCTAGCCGACTCACTATAGGGATAATCGCCCTGAGCAAAGACC | -1.09 ± 0.127 log2FC |
| CTCGAGGATATCAAGATCTGGCCTCGGCGGGTTAAAAGGAACCTCTAGCTAGCCGACTCACTATAGGGATAATCGCCCTGAGCAAAGACC | 0.632 ± 0.0825 log2FC |
| CTCGAGGATATCAAGATCTGGCCTCGGCCGCCCAGGAGGAACCTCTAGCTAGCCGACTCACTATAGGGATAATCGCCCTGAGCAAAGACC | -1.1 ± 0.149 log2FC |
| CTCGAGGATATCAAGATCTGGCCTCGGCACCGTAAAAGGAACCTCTAGCTAGCCGACTCACTATAGGGATAATCGCCCTGAGCAAAGACC | 1.91 ± 0.0753 log2FC |
| CTCGAGGATATCAAGATCTGGCCTCGGCGCGTGGTACGGAACCTCTAGCTAGCCGACTCACTATAGGGATAATCGCCCTGAGCAAAGACC | -0.921 ± 0.116 log2FC |
| CTCGAGGATATCAAGATCTGGCCTCGGCTTATTAAAAGGAACCTCTAGCTAGCCGACTCACTATAGGGATAATCGCCCTGAGCAAAGACC | 3.06 ± 0.0807 log2FC |
| CTCGAGGATATCAAGATCTGGCCTCGGCATTTTATCTGGAACCTCTAGCTAGCCGACTCACTATAGGGATAATCGCCCTGAGCAAAGACC | 0.909 ± 0.103 log2FC |
| CTCGAGGATATCAAGATCTGGCCTCGGCGCGTGGTATGGAACCTCTAGCTAGCCGACTCACTATAGGGATAATCGCCCTGAGCAAAGACC | -1.06 ± 0.113 log2FC |
| CTCGAGGATATCAAGATCTGGCCTCGGCATCCTAAAAGGAACCTCTAGCTAGCCGACTCACTATAGGGATAATCGCCCTGAGCAAAGACC | 0.337 ± 0.103 log2FC |
| CTCGAGGATATCAAGATCTGGCCTCGGCAGAATAAAAGGAACCTCTAGCTAGCCGACTCACTATAGGGATAATCGCCCTGAGCAAAGACC | 0.976 ± 0.0851 log2FC |
